26 compounds from PubChem BioAssay (Tox21) can be followed below.

Values joined by “and” are separate entries in the source; they are usually repeats but may differ in a detail not shown here. Equal values may be shown once. Results filed as inconclusive are left out. Some compounds were tested as several samples or in several runs, with calls that do not always agree. Active and inactive are the calls of the source. Unless noted, the call rests on the fitted dose curve; in most records, active means well fitted curve in the direction sought with a large enough effect in the repeat runs; inconclusive means weak or mixed curves; inactive means no such curve, though single readings can be large; an effect the other way counts as inactive or inconclusive.

A short description of assay [1]: qHTS assay to identify small molecule agonists of the hypoxia (HIF-1) signaling pathway - cell viability counter screen (AID 1224844; calls by dose curve; further: nearly all actives have a fitted effect of over 50% in size; further: potency means the concentration at half of the fitted maximal effect). In a few lines: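 HRE-bla ME-180; 0.5% dFBS; cpd 17 h, 37C, 5% CO2; CellTiter-Glo lum., 30 min RT, post-FRET read, same wells.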
For orientation: In qHTS, concentration-response curves come from the screen itself.

Assay [2] in a line: qHTS assay to identify small molecule agonists of the hypoxia (HIF-1) signaling pathway (AID 1224846; active means well fitted activation curve with a large enough effect in the signal ratio in the repeat runs, not every such curve was filed as active; the % refers to the signal ratio). An outline of the steps:
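Reporter induction in HRE-bla ME-180 cells is taken as agonism: cells sit 5 hrs after plating, receive compounds or DMSO only, incubate 17 hrs at 37C under 5% CO2, and are loaded with CCF4-AM for beta-lactamase FRET measurement.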

A short description of assay [3]: qHTS assay to identify small molecule agonists of H2AX - cell viability counter screen (AID 1224847; calls by dose curve;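 further: wild-type CHO-K1 cells; top concentration of the series differs between compounds; nearly all actives have a fitted effect of over 30% in size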). In a few lines:
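Counter-screen for viability: CellTiter-Glo ATP luminescence read after 3 h compound treatment (15-point titration, 0.76% DMSO final) of CHO-K1 cells at 37C, with 30 min room-temperature reagent incubation.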

Assay [4] in a line: qHTS RealTime-Glo MT Cell Viability Assay in HepG2 cells - 24 hour (AID 1224867). Further: nearly all actives have a fitted effect of over 50% in size. An outline of the steps:
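Real-time, nonlytic viability: 600 HepG2 cells/well mixed with NanoLuc enzyme plus prosubstrate; 5 h settle, compound (DMSO) added by pintool; luminescence monitored over 40 h at 37 C.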

Assay [5] can be described thus: A CellTox Green Cytotoxicity Assay to monitor cytotoxicity in HEK293 cells - 0 hour (AID 1224869). Further: nearly all actives have a fitted effect of over 50% in size. An outline of the steps:
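Tox21 screen in HEK293: membrane-impermeant cyanine dye fluoresces on binding dead-cell DNA; compound pinned 5 h post-seeding, plates held at 37 C, signal read repeatedly through 40 h.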

Assay [6] in a line: qHTS RealTime-Glo MT Cell Viability Assay in HepG2 cells - 40 hour (AID 1224870). Further: nearly all actives have a fitted effect of over 50% in size. Further: potency means the concentration at half of the fitted maximal effect. In a few lines: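 Real-time viability: cells seeded at 600 per well together with NanoLuc and cell-permeant prosubstrate, compounds added after 5 h incubation. Luminescence tracked at 0, 8, 16, 24, 32 and 40 h of exposure.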
Assay [7] can be described thus: qHTS assay to identify small molecule agonists of H2AX (AID 1224845; active means well fitted activation curve with a large enough effect in the signal ratio in the repeat runs, not every such curve was filed as active; the % refers to the signal ratio). An outline of the steps:
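Phospho-H2AX Ser139 measured by HTRF (ex 320 nm; em 665 and 620 nm) after 24 hr antibody incubation. Compounds, 15 concentrations, 0.76% DMSO, were applied to CHO-K1 cells for 3hr at 37C before lysis.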

Assay [8] can be described thus: qHTS RealTime-Glo MT Cell Viability Assay in HEK293 cells - 32 hour (AID 1224868). An outline of the steps: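 Cells + reagent dispensed (600 cells/well, HEK293) → 5 h at 37 C/5% CO2 → 23 nL compound in DMSO pinned → 40 h at 37 C → luminescence read at 0, 8, 16, 24, 32, 40 h.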
A short description of assay [9]: qHTS assay to identify small molecule antagonists of the estrogen related receptor (ERR) signaling pathway from Tox21 library (AID 1224848). Further: nearly all actives have a fitted effect of over 50% in size. Further: potency means the concentration at half of the fitted maximal effect. An outline of the steps:
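ERR cell line, 2,000 cells/well. 6 h settle, then compound (DMSO) added; 18 h at 37 C; ONE-Glo luminescence after 30 min RT.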

Assay [10] can be described thus: qHTS assay to identify small molecule agonists of the estrogen related receptor (ERR) signaling pathway from Tox21 library (AID 1224849; calls by dose curve; further: nearly all actives have a fitted effect of over 15% in size). To be noted: ERR reporter cell line, ONE-Glo luciferase, 18 h; at 92.4 µM (top of the series) unless noted. An outline of the steps: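 Tox21 compounds tested for ERR agonism in an NTP reporter cell line: 18 h treatment at 37 C, then ONE-Glo luminescence.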
On the % scale 0 is the no-effect control and ±100 the full control effect.

Consider `C=C(Cl)CSC(=S)N(CC)CC`, for which the Potency entry in assay [1], in assay [3], in [4] and in [6] was “inactive” in each case. Also, the call in assay [2] and in assay [5] was inactive.

With `O=C(Cl)C(Cl)(Cl)Cl`, the call in assay [7] and in assay [2] was inactive. The Potency result in assay [3], in assay [4], in [8] and in [6] was “inactive” each time.

On to `CCOC1Oc2ccc(OS(C)(=O)=O)cc2C1(C)C` (configuration not stated), for which the Potency result in assay [1], in assay [3] and in [6] was “inactive” each time. Besides, the outcome in assay [2] and in assay [5] was inactive.

`O=C(NC(O)C(Cl)(Cl)Cl)NC(O)C(Cl)(Cl)Cl` (configuration not stated): the Potency entry in [1], in assay [3] and in assay [6] was “inactive” each time. Also, the compound was classed as inactive in assay [2] and in [5].

As for `COC(=O)[C@@H](N)CCCN/C(N)=N/[N+](=O)[O-]`, the Potency entry in assay [1], in assay [3], in assay [4] and in [8] was “inactive” throughout. In addition, in assay [5], the compound was called inactive.

Turning to `CC(=O)OCC1=C(C(=O)O)N2C(=O)[C@@H](N)[C@H]2SC1`, the results for the activity change, negative = cytotoxicity in assay [1], in assay [3] and in assay [4] were -17.2% [at 15.8 µM] (inactive), 3.73% [at 31.6 µM] (inactive) and 0.275% [at 15.8 µM] (inactive), respectively. Also, the activity, negative = inhibition in assay [9] was 15.1% [at 19 µM] (inactive). For the same compound, in [10], the activity change, positive = activation was 9.57% [at 19 µM] (inactive). The activity change, negative = cytotoxic in assay [8] is 19.8% [at 15.8 µM] (inactive); in assay [6], 3.09% [at 15.8 µM] (inactive). In addition, the cytotoxicity in assay [5] is 1.32% [at 15.8 µM] (inactive).

As to `CCNc1nc(Cl)nc(NC(C)(C)C)n1`, the Potency result in [1], in [3], in [4], in assay [8] and in assay [6] was “inactive” throughout.

For the compound `CCOc1cc(OP(=S)(OC)OC)nc(CC)n1`, the Potency result in assay [1], in [3], in assay [4], in [8] and in [6] was “inactive” each time. Further, the compound was classed as inactive in assay [2] and in assay [5].

Turning to `CC(C)(C)C(=O)C(Cl)Cl`, the Potency result in [1], in assay [3], in assay [4], in assay [8] and in assay [6] was “inactive” each time. Further, the outcome in [2] and in assay [5] was inactive.

As for `O=P(O)(O)CN(CP(=O)(O)O)CP(=O)(O)O`, the Potency entry in [1], in assay [3], in assay [4] and in assay [6] was “inactive” in each case. Moreover, the compound was called inactive in [2]. Besides, in assay [5], the cytotoxicity is 9.86% [at 15.8 µM] (inactive).

For `CCOC(=O)c1ncn2c1CN(C)C(=O)c1c(I)cccc1-2`, the Potency result in assay [1], in assay [3], in assay [8] and in assay [6] was “inactive” in each case. Further, in assay [2], the result was inactive.

As for `CCCCCCCCBr`, the Potency result in assay [1], in [3], in assay [4] and in assay [6] was “inactive” in each case. In addition, the outcome in assay [2] and in assay [5] was inactive.

Regarding `ClCOCCl`, the Potency entry in [1], in assay [3], in [4], in [8] and in assay [6] was “inactive” each time. Further, the compound was classed as inactive in [2] and in [5].

Turning to `CCOP(=S)(OCC)SCCl`, the Potency entry in assay [1], in assay [3], in [8] and in assay [6] was “inactive” in each case. The outcome in assay [2] and in [5] was inactive.

On to `CC(C)(C)c1cc(O)ccc1O`, for which the Potency result in [1], in [3], in assay [4] and in assay [6] was “inactive” each time. Further, in [5], the result was inactive.

`COc1ccc2c(C(=O)c3ccc(Cl)cc3)c(C)n(CC(=O)O)c2c1`: the Potency result in [1], in assay [3], in assay [4], in assay [8] and in assay [6] was “inactive” in each case. Besides, the outcome in assay [2] and in assay [5] was inactive.

As to `CC[C@H](O)C(C[C@H](C)N(C)C)(c1ccccc1)c1ccccc1`, the Potency entry in [1], in [4] and in [6] was “inactive” in each case. For the same compound, the compound was called inactive in assay [2].

Turning to `CC#Cc1cc(C)nc(Nc2ccccc2)n1`, the Potency result in [1], in assay [3], in [4] and in assay [6] was “inactive” throughout. The result in assay [2] and in assay [5] was inactive.

For the compound `CCCCOC(C)=O`, the Potency result in assay [1], in assay [3], in assay [4] and in assay [6] was “inactive” each time. In addition, the compound was classed as inactive in assay [2] and in assay [5].

For `O=C(O)C(F)(F)C(F)(F)C(F)(F)C(F)(F)C(F)(F)C(F)(F)F`, the compound was classed as inactive in assay [7], in assay [2] and in assay [5]. Also, the Potency result in assay [3], in [4], in [8] and in [6] was “inactive” in each case.

With `CC(C)(O)C(Cl)(Cl)Cl`, the Potency entry in assay [1], in assay [3], in assay [4], in [8] and in assay [6] was “inactive” in each case. Moreover, the call in assay [2] and in assay [5] was inactive.

Take `O=C1C2CC=CCC2C(=O)N1SC(Cl)(Cl)Cl` (configuration not stated): the Potency in assay [1] is 6.07 µM (active); in [9], “inactive and 30.1 µM (active)”; in assay [6], “inactive and 19.2 µM (active)”. In [10], the activity change, positive = activation is -8.8% (inactive) and -75.3% (inactive). In addition, in [5], the compound was classed as inactive.

On to `O=C(O)C(Br)(Br)Br`, for which the outcome in assay [7], in assay [2] and in assay [5] was inactive. For the same compound, the Potency result in assay [3], in assay [9], in assay [4] and in [8] was “inactive” throughout. For the same compound, the activity change, positive = activation in assay [10] is 0.595% (inactive). In assay [6], the Potency was 49 µM (active).

For `CC(=NC#N)N(C)Cc1ccc(Cl)nc1`, the Potency entry in assay [1], in [3], in [8] and in [6] was “inactive” in each case. The compound was called inactive in [2] and in [5].

As for `CCCOC(=O)Cc1ccc(OCC(=O)N(CC)CC)c(OC)c1`, the Potency entry in assay [1], in assay [3] and in [8] was “inactive” in each case. The result in assay [2] and in [5] was inactive.

As to `CCC(C(N)=O)N1CCCC1=O` (configuration not stated), the Potency entry in assay [1], in assay [3], in [4] and in [6] was “inactive” each time. Moreover, the compound was called inactive in assay [2] and in assay [5].
